Screening data deposited in PubChem BioAssay by Buhrlage Lab, Dana-Farber Cancer Institute and Novartis Institutes for BioMedical Research (Cambridge, Mass).
USP17 inh: blocks human USP17 ubiquitin-rhodamine cleavage; A8MUK1; purified USP17, Ub-rhodamine cleavage fluorescence, 3 h; inhibition, % at 50 µM; actives 6.5% (n = 47,000)
Target sequence (A8MUK1 whole entry, looked up): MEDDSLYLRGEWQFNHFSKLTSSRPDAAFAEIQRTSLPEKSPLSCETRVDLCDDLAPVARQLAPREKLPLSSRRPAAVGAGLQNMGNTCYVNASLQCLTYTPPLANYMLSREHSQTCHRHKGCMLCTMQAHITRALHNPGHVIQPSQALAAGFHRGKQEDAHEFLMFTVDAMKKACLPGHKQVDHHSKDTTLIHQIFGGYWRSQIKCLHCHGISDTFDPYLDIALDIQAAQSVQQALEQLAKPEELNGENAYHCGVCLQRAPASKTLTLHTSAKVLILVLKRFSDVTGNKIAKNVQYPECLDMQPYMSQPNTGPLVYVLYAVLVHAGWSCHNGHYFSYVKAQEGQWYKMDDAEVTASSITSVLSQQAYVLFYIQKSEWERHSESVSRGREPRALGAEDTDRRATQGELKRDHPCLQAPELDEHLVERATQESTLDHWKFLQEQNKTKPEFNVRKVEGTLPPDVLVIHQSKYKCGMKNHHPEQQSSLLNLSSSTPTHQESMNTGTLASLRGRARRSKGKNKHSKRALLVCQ
USP10 inh: human USP10 deubiquitinase inhibition; actives 1.1% (n = 47,000); AID 1645856; purified USP10, Ub-rhodamine fluorescence, 60 min; Q14694; inhibition, % at 20 µM
USP30 inh: human USP30 deubiquitinase inhibition. purified USP30, Ub-rhodamine cleavage fluorescence. inhibition, % at 25 µM. Q70CQ3. actives 5.3% (n = 47,000)
USP28 inh: inhibitors of human USP28 deubiquitinase | Q96RU2 | purified USP28, Ub-rhodamine cleavage fluorescence, 30 min | inhibition, % at 25 µM | actives 3% (n = 47,000) | AID 1645857
USP8 block: human USP8 deubiquitinase inhibition. P40818. purified USP8, Ub-rhodamine cleavage fluorescence, 30 min. inhibition, % at 20 µM. actives 4.2% (n = 47,000)
Active calls of the source: *. Only some compounds are listed: those with a hit (about 14% of all), similar ones and a draw of the others. Cut-off read from the data, not from the text of the source: active = inhibition above about 30%; inactive = the rest.

Results for Cc1ccc(NC(=O)Cn2cc(S(=O)(=O)c3ccccc3)c(=O)c3ccc(C)nc32)cc1 ?
USP17 inh: 4; USP10 inh: -7; USP30 inh: inactive; USP28 inh: -186; USP8 block: 41*

Results for COc1ccc(NC(=O)c2ccccc2OCC(=O)Nc2ccccc2C(F)(F)F)c(C)c1 ?
USP17 inh: 79*; USP10 inh: 5; USP30 inh: -1; USP28 inh: -1; USP8 block: 52*

Results for O=S(=O)(c1cn[nH]c1)N1C[C@H]2CC(OCc3ccccc3)C[C@H]2C1 (some centres undefined) ?
USP17 inh: -1; USP10 inh: 1; USP30 inh: 1; USP28 inh: 1; USP8 block: 1

What do the screens show for `CCCCOC(=O)c1c(C)oc2c1cc(NS(=O)(=O)c1ccc(CC)cc1)c1ccccc12`?
USP17 inh: 14; USP10 inh: 9; USP30 inh: -51; USP28 inh: -5; USP8 block: 45*

How did COc1ccc(/C=C/C(=O)OC(C(=O)O)C(O)(Cc2ccc(O)cc2)C(=O)O)cc1O (centres undefined) do in these assays?
USP17 inh: -15; USP10 inh: -3; USP30 inh: -60; USP28 inh: -33; USP8 block: -5

Results for Cc1cccc(Nc2cc(C3CCN(C(=O)c4cnc[nH]4)CC3)ccn2)n1 ?
USP17 inh: 0; USP10 inh: 1; USP30 inh: 2; USP28 inh: -2; USP8 block: 3

How did COc1ccc(NC(=O)CSc2nc(N)c3c4c(sc3n2)COC(C)(C)C4)cc1 do in these assays?
USP17 inh: 50*; USP10 inh: 2; USP30 inh: -7; USP28 inh: -5; USP8 block: -3

How did Cn1c(CCNC(=O)c2cccc(F)c2)nc2cccnc21 do in these assays?
USP17 inh: -6; USP10 inh: -3; USP30 inh: -22; USP28 inh: -6; USP8 block: 0

What do the screens show for `Cc1cccc2c(=O)n(C)c(CCC(=O)NCc3cc(F)ccc3F)nc12`?
USP17 inh: 38*; USP10 inh: -1; USP30 inh: 45*; USP28 inh: 9; USP8 block: 5

Results for CC1(C(=O)NC2CCCC2)Cn2c(nc3ccccc32)C(=O)N1Cc1ccc(F)cc1 (centres undefined) ?
USP17 inh: -3; USP10 inh: 0; USP30 inh: -8; USP28 inh: -7; USP8 block: 6

What do the screens show for `CCOc1ccc(NC(=O)COc2cccc3c2CCN(CC)C3=O)cc1`?
USP17 inh: -1; USP10 inh: 3; USP30 inh: -1; USP28 inh: 75*; USP8 block: -5

Results for COc1ccc(NS(=O)(=O)c2cc(NC(=O)CCC(=O)c3ccc(F)cc3)ccc2C)cc1 ?
USP17 inh: -8; USP10 inh: 9; USP30 inh: 36*; USP28 inh: 2; USP8 block: 2

What do the screens show for `COc1ccc(OCCn2c(=O)c(C#N)c3n(c2=O)CCC3)cc1`?
USP17 inh: -22; USP10 inh: -1; USP30 inh: -127; USP28 inh: -45; USP8 block: 20

How did COc1ccc(-c2cc(C(=O)N3CCCC3)[nH]n2)cc1S(N)(=O)=O do in these assays?
USP17 inh: -18; USP10 inh: 0; USP30 inh: -14; USP28 inh: -4; USP8 block: -8

How did COCCNC(=O)c1ccc(-c2ccc(N3CCCCC3)nc2)cc1 do in these assays?
USP17 inh: 68*; USP10 inh: 9; USP30 inh: 31*; USP28 inh: 23; USP8 block: 4

How did CC(=O)Nc1ccc(C2=CSC3=NS(=O)(=O)CCN23)cc1 do in these assays?
USP17 inh: 9; USP10 inh: -2; USP30 inh: 32*; USP28 inh: 13; USP8 block: 12

How did Cn1c(=O)n([C@@H](Cc2ccccc2)C(=O)N[C@@H](C(=O)O)c2ccc(O)cc2)c(=O)c2ccccc21 do in these assays?
USP17 inh: 24; USP10 inh: 11; USP30 inh: 10; USP28 inh: 6; USP8 block: 75*

What do the screens show for `COc1cnc(-c2ccccn2)nc1Sc1ccccc1Cl`?
USP17 inh: 39*; USP10 inh: 3; USP30 inh: 87*; USP28 inh: 5; USP8 block: -326

How did O=C(Nc1ccccc1)c1cn2c3c(cccc3c1=O)CC2 do in these assays?
USP17 inh: 69*; USP10 inh: 6; USP30 inh: 1; USP28 inh: 3; USP8 block: 17

How did CCn1c(=O)c(C(=O)NCc2cccc(Cl)c2)nc2cccnc21 do in these assays?
USP10 inh: -2; USP30 inh: -4; USP28 inh: -7; USP8 block: -41

Results for Cc1cccc(OCCCSc2nc3ccccc3[nH]2)c1 ?
USP17 inh: 19; USP10 inh: 14; USP30 inh: 27; USP28 inh: 45*; USP8 block: -11
